Compound activity as filed in PubChem BioAssay.
AmpC inh detg: AmpC beta-lactamase inhibition with detergent present. Potency, µM (titrated, usually from 114 µM), for inactives: at the top dose activity change, negative = inhibition, most hits filed as inhibitors. P00811. 0.041% of 370,000 active. AmpC hydrolysis of nitrocefin, absorbance 480 nm, 0.01% Triton;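 note: 0% = no-compound wells and -100% = no-enzyme wells; nearly all actives have a fitted effect of over 25% in size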
Target sequence (P00811 whole entry, looked up): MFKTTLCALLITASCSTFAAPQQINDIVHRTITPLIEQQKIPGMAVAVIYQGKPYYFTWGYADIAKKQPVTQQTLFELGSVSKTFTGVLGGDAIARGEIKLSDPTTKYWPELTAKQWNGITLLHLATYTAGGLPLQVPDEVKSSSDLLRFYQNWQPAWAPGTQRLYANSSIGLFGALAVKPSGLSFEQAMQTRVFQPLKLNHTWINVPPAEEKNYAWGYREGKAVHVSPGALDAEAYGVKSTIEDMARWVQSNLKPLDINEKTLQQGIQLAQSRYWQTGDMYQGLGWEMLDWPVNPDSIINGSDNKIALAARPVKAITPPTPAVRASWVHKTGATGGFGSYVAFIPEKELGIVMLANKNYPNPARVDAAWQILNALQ
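AmpC (5.3 nM in the dispensed reagent) in 20 mM phosphate pH 7.0 with 0.01% (detergent screen) or 0.0001% Triton X-100 was preincubated with compounds for 15 min at room temperature. Nitrocefin was then added from an 800 uM solution, and hydrolysis was followed at 480 nm.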
AmpC inh no detg: blocks E. coli AmpC beta-lactamase in detergent-free assay; P00811; Potency, µM (titrated, usually from 57.1 µM), inactives show at the highest dose activity change, negative = inhibition, most hits filed as inhibitors; AmpC nitrocefin hydrolysis, absorbance 480 nm, 0.0001% Triton; 0.52% of 330,000 active; AID 485341;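 note: plate controls were no compound for no effect and no enzyme for full effect; nearly all actives have a fitted effect of over 20% in size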
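AmpC (5.3 nM in the dispensed reagent) in 20 mM phosphate pH 7.0 with 0.01% (detergent screen) or 0.0001% Triton X-100 was preincubated with compounds for 15 min at room temperature. Nitrocefin was then added from an 800 uM solution, and hydrolysis was followed at 480 nm.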
Sm TGR block: inhibitors of Schistosoma mansoni thioredoxin glutathione reductase. Q962Y6. purified TGR, DTNB reduction, TNB absorbance 405 nm. Potency, µM (titrated, usually from 114 µM), inactives show at the top dose activity change, negative = inhibition, actives largely listed as inhibitors. 3% of 360,000 active. AID 485364; note: nearly all actives have a fitted effect of over 60% in size
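First, TGR (20 nM dispensed) and NADPH were mixed with compound. Second, a 15 min room-temperature incubation followed. Third, further NADPH and then DTNB were added to start the reaction. Finally, TNB absorbance was monitored kinetically.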
Active calls of the source: *. Only some compounds are listed: those with a hit (about 3.3% of all), similar ones and a draw of the others. Calls come from the whole dose curve; as a rule, active = well fitted curve in the direction sought with a large enough effect; inconclusive = small, poorly fitted or top-dose-only effect, or another doubt; inactive = no such curve, though single readings can be large; an effect the other way counts as inactive or inconclusive. Unless noted, % is set by controls: 0 for no effect and ±100 for the full control effect; potency is the fitted concentration of half-maximal effect.

O=C(Cn1cc(C(=O)c2ccccc2)c(=O)c2cc3c(cc21)OCCO3)Nc1ccc(F)c(F)c1 was read as AmpC inh detg -4.1% and Sm TGR block -0.1%.
COc1ccc(C2CC(c3ccc(Br)cc3)=NN2C(=O)CCC(=O)O)cc1OC (configuration not stated) was read as AmpC inh detg -7.7%, AmpC inh no detg -21.5% and Sm TGR block -20.4%.
For COc1ccc(NC(=O)c2ccc3c(SCC(=O)O)c4c(nc3c2)CCC4)c(OC)c1 the results were AmpC inh detg 6.9% and Sm TGR block 4.2%.
Screening N#CC1=C2SCN(Cc3ccccc3)CN2C(=O)CC1c1ccc2c(c1)OCO2 (configuration not stated) returned AmpC inh detg 0.8%, AmpC inh no detg -52.7% and Sm TGR block 3.55µM*.
For Cc1ccccc1NC(=O)CN1C(=O)S/C(=C\c2ccc(-c3cc(C(=O)O)ccc3C)o2)C1=O the results were AmpC inh detg 56.2µM* and AmpC inh no detg -22.0%.
Screening O=C1CC(Sc2ncccn2)C(=O)N1c1ccccc1C(F)(F)F (configuration not stated) returned AmpC inh detg inconclusive, AmpC inh no detg -17.1% and Sm TGR block 39.8µM*.
For CC[n+]1c(/C=C2/C=C(C)CC(C)C2)sc2ccccc21 (configuration not stated) the results were AmpC inh detg 2.7%, AmpC inh no detg -19.9% and Sm TGR block 39.8µM*.
Screening CCN(c1ccccc1)S(=O)(=O)c1ccc(Cl)c(NC(=O)Nc2ccc(Cl)cc2C#N)c1 returned AmpC inh detg 1.3%, AmpC inh no detg -46.6% and Sm TGR block 5.3%.
Screening COc1cc(NC(=O)Cn2cc(C(=O)c3ccc(F)cc3)c(=O)c3ccc(C)nc32)cc(OC)c1 returned AmpC inh detg -4.9% and Sm TGR block -0.7%.
For O=C1N=C(c2ccccc2)S/C1=C\c1cccs1 the results were AmpC inh detg -16.0%, AmpC inh no detg -34.4% and Sm TGR block 3.98µM*.
Screening CCOc1cc(/C=C2\C(=O)ON=C2c2ccccc2)cc(Br)c1O returned AmpC inh detg 1.5%, AmpC inh no detg -19.3% and Sm TGR block 1.41µM*.
Screening N#Cc1ccc(NC(=O)c2ccc3c(c2)nnn3C2CCCC2)cc1 returned AmpC inh detg 1.5% and Sm TGR block 4.47µM*.
`Cc1ccc(C(=O)O)cc1N1C(=O)c2cccc3c([N+](=O)[O-])ccc(c23)C1=O` gave AmpC inh detg -8.6%, AmpC inh no detg -24.2% and Sm TGR block 14.1µM*.
COC(=O)CSc1nnc(C)c(=O)[nH]1 was read as AmpC inh detg 1.2%, AmpC inh no detg -11.2% and Sm TGR block 6.0%.
Screening Nc1cc[n+](CC(=O)c2ccccc2)cc1 returned AmpC inh detg inconclusive, AmpC inh no detg -12.1% and Sm TGR block -8.9%.
For O=C(NC(=S)Nc1ccc(CN2CCCCC2)cc1)c1ccco1 the results were AmpC inh detg 5.3% and AmpC inh no detg -27.0%.
For CNC(=O)c1cccc(-n2c(C)nc3cccnc32)c1C the results were AmpC inh detg 18.5% and Sm TGR block -0.7%.
Screening CCCCN(C)CCCNC(=O)Cn1ncc2c3ccccc3n(Cc3ccccc3F)c2c1=O returned AmpC inh detg 4.6% and Sm TGR block -10.3%.
Screening COc1ccc(C(=O)Oc2ccc[nH]c2=O)cc1 returned AmpC inh detg -0.5%, AmpC inh no detg -7.6% and Sm TGR block -7.5%.
COc1ccc(/C=C/C(=O)NCc2ccccn2)cc1 was read as AmpC inh detg -8.7%, AmpC inh no detg -9.8% and Sm TGR block 4.6%.
COc1cc(/C=C2\C(=O)ON=C2c2ccccc2)cc(Cl)c1O was read as AmpC inh detg inconclusive, AmpC inh no detg -52.8% and Sm TGR block 7.08µM*.
Screening Cc1ccc2c(CC(=O)Nc3cc(C(F)(F)F)ccc3Cl)coc2c1C returned AmpC inh detg 15.0% and Sm TGR block 12.0%.
`CC(C)(C)OC(=O)N1CCC(c2c(C(=O)N3CCN(c4ccc(Cl)cc4)CC3)cnn2-c2ccc(F)cc2F)CC1` gave AmpC inh detg 2.3% and Sm TGR block -0.7%.
`CC(C)OC(=O)c1ccc(NC(=S)NC(=O)c2cncc(Br)c2)cc1` gave AmpC inh detg -8.4%, AmpC inh no detg -30.0% and Sm TGR block 14.8%.
For CCCCCCSc1nc(O)c(C2OC(=O)c3c2ccc(OC)c3OC)c(=O)n1-c1ccccc1 (configuration not stated) the results were AmpC inh detg -18.0%, AmpC inh no detg -29.6% and Sm TGR block 12.6µM*.
CCCC(=O)OCCNc1cc(Sc2nccn2C)c2nonc2c1[N+](=O)[O-] was read as AmpC inh detg inconclusive, AmpC inh no detg -9.9% and Sm TGR block 0.398µM*.
For CCN(CC)c1nn2c(=O)c(C(=O)NCc3ccc(OC)cc3OC)cnc2s1 the results were AmpC inh detg 14.3% and Sm TGR block inconclusive.
For COc1ccc(-n2c(C)cc(C(=O)CCl)c2C)cc1 the results were AmpC inh detg 1.0%, AmpC inh no detg -9.4% and Sm TGR block 3.98µM*.
For Cc1cc(NS(=O)(=O)c2ccc(NC(=S)NC(=O)c3cccc(S(=O)(=O)N(C)C)c3)cc2)no1 the results were AmpC inh detg inconclusive, AmpC inh no detg -24.3% and Sm TGR block 35.5µM*.
CCOc1ccccc1NC(=O)CCS(=O)(=O)c1cccs1 was read as AmpC inh detg inconclusive, AmpC inh no detg -16.8% and Sm TGR block 56.2µM*.
`N#CCCN(C(=O)COC(=O)CCc1nc2ccccc2c(=O)[nH]1)c1ccc(F)cc1` gave AmpC inh detg -3.4%, AmpC inh no detg 0.9% and Sm TGR block 0.4%.
`COc1ccc(CCNCc2cc(C)n(-c3ccc(OC)cc3)c2C)cc1` gave AmpC inh detg -10.4%, AmpC inh no detg 29.2% and Sm TGR block 50.1µM*.
Screening Cc1ccc(S(=O)(=O)c2c(N)n(Cc3ccco3)c3nc4ccccc4nc23)cc1 returned AmpC inh detg inconclusive, AmpC inh no detg -30.2% and Sm TGR block inconclusive.
Screening COc1ccc(CNC(=O)c2ccc(-c3nc(CSc4ccc(C)cc4)c(C)o3)cc2)c(OC)c1 returned AmpC inh detg 4.0% and Sm TGR block -6.2%.
`Cc1ccc(C)c(Cn2c3ccccc3c3cnn(CC(=O)NC(C)c4ccccc4)c(=O)c32)c1` (configuration not stated) gave AmpC inh detg 21.0% and Sm TGR block -0.7%.
`CC(C)NC(=O)c1ccc(Cn2c(=O)c3cccn3c3cccnc32)cc1` gave AmpC inh detg 7.9% and Sm TGR block -0.8%.
Screening Cc1cccc(-n2nnc(-c3nc(-c4ccccc4)no3)c2N)c1C returned AmpC inh detg 5.6% and Sm TGR block 15.7%.
Cc1ccc(Cl)cc1-n1nnc(-c2nc(-c3ccc4c(c3)OCO4)no2)c1C was read as AmpC inh detg 5.0% and Sm TGR block -6.7%.
`OCC#CCSc1nnc(-c2ccc(Br)cc2)o1` gave AmpC inh detg inconclusive, AmpC inh no detg -4.9% and Sm TGR block -7.8%.
